Laboratory results reported in ChEMBL document CHEMBL3988442, “University of Dundee, Small-Polar-MMV Screening Library” (2021).
Hit rate of the full screen: of about 65,000 compounds, about 65 (0.1%) showed an effect of 50% or more. What follows is part of a selection rich in strong results, with near analogues and random picks from the rest.

These molecules were tested against Tryptophan--tRNA ligase (Mycobacterium tuberculosis (strain ATCC 25618 / H37Rv)) (UniProt P9WFT3) (assay: Biochemical assay for Mt-TrpRS). Conditions: 10 µM.
Tryptophan--tRNA ligase (Mycobacterium tuberculosis (strain ATCC 25618 / H37Rv)), sequence (P9WFT3 whole entry): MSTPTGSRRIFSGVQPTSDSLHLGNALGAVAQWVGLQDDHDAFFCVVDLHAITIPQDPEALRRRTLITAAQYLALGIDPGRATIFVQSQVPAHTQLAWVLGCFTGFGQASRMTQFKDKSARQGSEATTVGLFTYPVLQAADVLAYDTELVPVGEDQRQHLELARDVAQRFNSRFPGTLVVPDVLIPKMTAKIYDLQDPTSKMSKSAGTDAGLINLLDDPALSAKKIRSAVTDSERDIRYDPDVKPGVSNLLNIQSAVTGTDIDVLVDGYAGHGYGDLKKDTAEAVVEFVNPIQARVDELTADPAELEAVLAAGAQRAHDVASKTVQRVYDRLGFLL
Format: functional
Design: scale not given: direction of the effect not stated beside the values
Work on Cc1nnc(NC(=O)NC(C)Cn2cccn2)s1 (stereo not drawn) yielded a Percent Effect of -5.8%.
Cn1ccnc1C(=O)N1C[C@@H]2CCN(c3cnccn3)C[C@@H]2C1 showed a Percent Effect of 2.7%.
Molecule CN(C)C(=O)N[C@H]1CN(Cc2ccc3c(c2)OCO3)[C@@H]2CCCO[C@H]12 has a Percent Effect of -1.66%.
Work on CCN(CC1CCOC1)C(=O)c1cc(F)ccc1N1CCN(C)CC1 (stereo not drawn) yielded a Percent Effect of 68.2%.
For COc1ccc(CN2C[C@H]3CN(c4cncnc4)C(=O)[C@H]3C2)cc1, the Percent Effect was 0.241%.
In the case of CN1C(=O)CC(C(=O)O)C12CCN(Cc1ccc(F)c(Cl)c1)CC2 (stereo not drawn), the Percent Effect is reported as -3.47%.
CO[C@@H]1CC[C@H]2[C@H]1OCCN2CCOCc1ccccc1 showed a Percent Effect of -7.44%.
Work on O=C(NCc1ccco1)[C@@H]1CCO[C@@H]2CCN(c3ncccn3)C[C@@H]21 yielded a Percent Effect of 3.59%.
Molecule O=C(c1ccccc1)N1CC[C@H]2C[C@H](c3nccs3)O[C@@H]2C1 has a Percent Effect of 0.277%.
In the case of Cc1ncsc1C(=O)NC1CCN(CCC#N)CC1, the Percent Effect is reported as 57.5%.
For CCn1c(SC)nnc1C1CCN(C(=O)N2CCCC2)CC1, the Percent Effect was -3%.
Work on CN(Cc1cnn(C)c1)C(=O)CN1CCCC(Cn2cncn2)C1 (stereo not drawn) yielded a Percent Effect of 85.4%.
CS(=O)(=O)NC[C@@H]1OC[C@H]2CN(C(=O)c3ccccc3)CC[C@H]21 was tested, and the Percent Effect was -2.6%.
Cc1nnc2n1CCN(Cc1csc(-c3ncccn3)n1)C2 was tested, and the Percent Effect was 59%.
With N#Cc1cn[nH]c1NCc1cc(I)cc(I)c1O the Percent Effect was 3.89%.
In the case of O=C(NCC1=CCCCC1)C(c1cccnc1)N1CCOCC1 (stereo not drawn), the Percent Effect is reported as -0.187%.
O=C1N(CCO)CCCC12CCN(Cc1noc(C3CCCC3)n1)C2 (stereo not drawn) showed a Percent Effect of 7.84%.
CC(C)c1noc(CN2CCC(c3ccnn3CCO)CC2)n1 showed a Percent Effect of -1.43%.
Cc1oncc1C(=O)N1C[C@H]2CCCC(N(C)Cc3cccs3)[C@H]2C1 (stereo partly drawn) was tested, and the Percent Effect was 0.971%.
CC(=O)c1cccc(NC(=O)N(CC(F)F)C2CC2)c1 gave a Percent Effect of 4.27%.
Cc1ncc2c(n1)CN(CC(=O)Nc1cc(C)on1)CC2 was tested, and the Percent Effect was 0.514%.
For CC(C(=O)NCc1ccc(N2CCCC2)nc1)S(C)(=O)=O (stereo not drawn), the Percent Effect was 59.5%.
Work on NC[C@H]1CC[C@H](c2c(C(N)=O)sc3ccccc32)CC1 yielded a Percent Effect of -6.86%.
Work on CC(C)c1cc(C(=O)N2CCN(CC3CC3)[C@@H]3CS(=O)(=O)C[C@@H]32)no1 yielded a Percent Effect of -4.85%.
For CNC(=O)c1nc(CN2CCOC(CCCC(C)C)C2)no1 (stereo not drawn), the Percent Effect was 0.819%.
CCCc1nnc(NC(=O)NC(C)Cn2cccn2)s1 (stereo not drawn) gave a Percent Effect of -6.24%.
Work on CC(C)CC(=O)N1C[C@H]2CCCN(S(=O)(=O)c3ccc(Cl)s3)[C@H]2C1 yielded a Percent Effect of -3.18%.
Work on COc1ccc(Cc2nnc(NC(=O)C3CC34CCC4)s2)cc1OC (stereo not drawn) yielded a Percent Effect of 1.5%.
CCN1CCO[C@@H]2CN(C(=O)COC3CCCC3)C[C@@H]2C1 showed a Percent Effect of 14.7%.
COc1c(CNC2CCN(c3ccccn3)CC2)c(C(C)C)nn1C gave a Percent Effect of 1.1%.
CC(C)C(NC(=O)C1CCCC1)c1cc(O)nc(-c2cccnc2)n1 (stereo not drawn) was tested, and the Percent Effect was 65.2%.
In the case of c1cncc(OCc2noc3c2CN(Cc2ccsc2)CC3)c1, the Percent Effect is reported as -0.692%.
Work on Cc1ccc(CNCc2nnc3n2CC(C(F)(F)F)CC3)o1 (stereo not drawn) yielded a Percent Effect of -0.327%.
COC(=O)c1ncccc1N1CCCCC1 showed a Percent Effect of 0.136%.
For COCC1CC2(CCN(C(=O)c3ccc(OC)c(Cl)c3)CC2)CO1 (stereo not drawn), the Percent Effect was -1.65%.
CNC(=O)[C@@]12CCO[C@@H]1CCN(Cc1cccc(C)c1)C2 gave a Percent Effect of -2.81%.
Molecule COc1ccc2nnc(CCCC(=O)NCc3cccn3C)n2n1 has a Percent Effect of 1.21%.
Molecule O=C(CC1CC1)N1CCC2(CC1)C(=O)NCCN2Cc1ccccc1 has a Percent Effect of 54.2%.
With CN(Cc1ccccc1)C(=O)CN1CCCC(Cn2cncn2)C1 (stereo not drawn) the Percent Effect was 5.08%.
In the case of Cc1nn(C)c(N(C)C)c1CNCCCNS(C)(=O)=O, the Percent Effect is reported as 24.1%.
CCn1cnnc1CNC(=O)NC(c1ccccc1)C1CCCC1 (stereo not drawn) was tested, and the Percent Effect was 0.594%.
Work on CCc1cnc(N2C[C@H]3C[C@H](C(=O)NCC(C)C)[C@@H](C2)O3)nc1 yielded a Percent Effect of 1.95%.
With CN(Cc1nnc2n1CCC2)C(=O)c1ccc2c(c1)OCCCO2 the Percent Effect was 19.8%.
Molecule Cc1cccnc1NCCNC(=O)c1cnc(-c2ccccn2)nc1O has a Percent Effect of 2.7%.
N#Cc1cn[nH]c1NCc1cc(Br)ccc1O gave a Percent Effect of 288%.
Work on CCc1cnc(N2C[C@H]3C[C@H](C(=O)NC4CCC4)[C@@H](C2)O3)nc1 yielded a Percent Effect of -1.02%.
In the case of Cn1ccnc1CN1C(=O)CO[C@H]2CN(Cc3ccc(F)c(F)c3)C[C@H]21, the Percent Effect is reported as 2.2%.
Work on CC(=O)N1CC2(CCN(Cc3ccc(Cl)cc3)CC2)Cc2ccccc21 yielded a Percent Effect of -5.45%.
In the case of Cc1ccc(N2CC[C@H]3OCC[C@@]3(C(=O)N3CCCC3)C2)nn1, the Percent Effect is reported as 1.02%.
CCCC(=O)N(C)C(c1cccc(F)c1)c1ccccn1 (stereo not drawn) gave a Percent Effect of -2.61%.
Molecule Cn1cc(CCN2CCOC(CNc3cccnn3)C2)cn1 (stereo not drawn) has a Percent Effect of 66%.
In the case of CC(=O)N1CCC(C(=O)N2CCC2c2nc(-c3ccc(C)s3)no2)CC1 (stereo not drawn), the Percent Effect is reported as 56.7%.
For Cc1ccc(N2C[C@@H]3CN(C(=O)c4ccccc4)CCO[C@@H]3C2)nn1, the Percent Effect was 12.7%.
Work on CCn1ncc(CN2CCC(c3ncc(Cl)cc3S(C)(=O)=O)CC2)c1C yielded a Percent Effect of -1.24%.
CC(C)CN(C)c1ccc(C(=O)N2CCCC2c2cnn(C)c2)cn1 (stereo not drawn) was tested, and the Percent Effect was 2.24%.
Cc1ccc(CN(C)C(=O)CN2CCCC(Cn3cncn3)C2)cc1 (stereo not drawn) gave a Percent Effect of 11.8%.
In the case of CCc1cnc(N2C[C@H]3C[C@H](C(=O)NC)[C@@H](C2)O3)nc1, the Percent Effect is reported as -4.37%.
Work on Cn1cc(CN2CC[C@H]3OCC[C@@H](C(=O)NCc4ccco4)[C@@H]3C2)cn1 yielded a Percent Effect of 0.83%.
